Where two headings read alike, the source gives them in different places.
Experiments:
[1] = tested on: PLK4; conditions: read-out: apparent Kd, n = 1
[2] = tested on: PRKAA2; conditions: read-out: apparent Kd, n = 1
[3] = compound concentrations:100 nM and 1000 nM (sheet 'Lestaurtinib' of Supplementary Table 1),run:Lestaurtinib_02422_R3,Plate:MR006
[4] = compound concentrations:100 nM and 1000 nM (sheet 'Lestaurtinib' of Supplementary Table 1),run:Lestaurtinib_02437_R2,Plate:MR007
[5] = compound concentrations:100 nM and 1000 nM (sheet 'Lestaurtinib' of Supplementary Table 1),run:Lestaurtinib_02437_R3,Plate:MR007
[6] = compound concentrations:100 nM and 1000 nM (sheet 'Lestaurtinib' of Supplementary Table 1),run:Lestaurtinib_02443_R3,Plate:MR009
[7] = compound concentrations:100 nM and 1000 nM (sheet 'Lestaurtinib' of Supplementary Table 1),run:Lestaurtinib_02473_R3,Plate:MR010
[8] = compound concentrations:100 nM and 1000 nM (sheet 'Lestaurtinib' of Supplementary Table 1),run:Lestaurtinib_02482_R2,Plate:MR011
[9] = compound concentrations:100 nM and 1000 nM (sheet 'Lestaurtinib' of Supplementary Table 1),run:Lestaurtinib_02487_R1,Plate:MR012
[10] = compound concentrations:100 nM and 1000 nM (sheet 'Lestaurtinib' of Supplementary Table 1),run:Lestaurtinib_02487_R3,Plate:MR012
[11] = compound concentrations:100 nM and 1000 nM (sheet 'Lestaurtinib' of Supplementary Table 1),run:Lestaurtinib_02496_R1,Plate:MR013

Which results are given for Lestaurtinib?
potency estimated from few doses ([1]; compound concentrations:100 nM and 1000 nM (sheet 'Lestaurtinib' of Supplementary Table 1),run:Lestaurtinib_02422_R1,Plate:MR006): 56.6 nM; potency estimated from few doses [1, 3]: 60.8 nM; potency estimated from few doses ([1]; compound concentrations:100 nM and 1000 nM (sheet 'Lestaurtinib' of Supplementary Table 1),run:Lestaurtinib_02437_R1,Plate:MR007): 58.1 nM; potency estimated from few doses [1, 4]: 61.6 nM; potency estimated from few doses [1, 5]: 41 nM; potency estimated from few doses ([1]; compound concentrations:100 nM and 1000 nM (sheet 'Lestaurtinib' of Supplementary Table 1),run:Lestaurtinib_02438_R2,Plate:MR008): 70.6 nM; potency estimated from few doses ([1]; compound concentrations:100 nM and 1000 nM (sheet 'Lestaurtinib' of Supplementary Table 1),run:Lestaurtinib_02438_R3,Plate:MR008): 67.9 nM; potency estimated from few doses ([1]; compound concentrations:100 nM and 1000 nM (sheet 'Lestaurtinib' of Supplementary Table 1),run:Lestaurtinib_02443_R1,Plate:MR009): 70.3 nM; potency estimated from few doses ([1]; compound concentrations:100 nM and 1000 nM (sheet 'Lestaurtinib' of Supplementary Table 1),run:Lestaurtinib_02443_R2,Plate:MR009): 81 nM; potency estimated from few doses [1, 6]: 62.6 nM; potency estimated from few doses [1, 7]: 43.1 nM; potency estimated from few doses [1, 8]: 113 nM; potency estimated from few doses [1, 9]: 79.1 nM; potency estimated from few doses [1, 10]: 83.9 nM; potency estimated from few doses [1, 11]: 78.2 nM; potency estimated from few doses ([1]; compound concentrations:100 nM and 1000 nM (sheet 'Lestaurtinib' of Supplementary Table 1),run:Lestaurtinib_02496_R2,Plate:MR013): 94.1 nM; potency estimated from few doses ([1]; compound concentrations:100 nM and 1000 nM (sheet 'Lestaurtinib' of Supplementary Table 1),run:Lestaurtinib_02496_R3,Plate:MR013): 53.6 nM; potency estimated from few doses ([1]; compound concentrations:100 nM and 1000 nM (sheet 'Lestaurtinib' of Supplementary Table 1),run:Lestaurtinib_02566_R2,Plate:MR014): 56 nM; potency estimated from few doses ([1]; compound concentrations:100 nM and 1000 nM (sheet 'Lestaurtinib' of Supplementary Table 1),run:Lestaurtinib_02566_R3,Plate:MR014): 92.7 nM; potency estimated from few doses ([1]; compound concentrations:100 nM and 1000 nM (sheet 'Lestaurtinib' of Supplementary Table 1),run:Lestaurtinib_02572_R1,Plate:MR015): 50.1 nM; potency estimated from few doses ([1]; compound concentrations:100 nM and 1000 nM (sheet 'Lestaurtinib' of Supplementary Table 1),run:Lestaurtinib_02572_R2,Plate:MR015): 77.6 nM; potency estimated from few doses ([1]; compound concentrations:100 nM and 1000 nM (sheet 'Lestaurtinib' of Supplementary Table 1),run:Lestaurtinib_02577_R1,Plate:MR016): 55.9 nM; potency estimated from few doses ([1]; compound concentrations:100 nM and 1000 nM (sheet 'Lestaurtinib' of Supplementary Table 1),run:Lestaurtinib_02577_R3,Plate:MR016): 35.1 nM; potency estimated from few doses ([1]; compound concentrations:100 nM and 1000 nM (sheet 'Lestaurtinib' of Supplementary Table 1),run:Lestaurtinib_02584_R1,Plate:MR017): 56.6 nM; potency estimated from few doses ([1]; compound concentrations:100 nM and 1000 nM (sheet 'Lestaurtinib' of Supplementary Table 1),run:Lestaurtinib_02584_R2,Plate:MR017): 79.8 nM; potency estimated from few doses ([1]; compound concentrations:100 nM and 1000 nM (sheet 'Lestaurtinib' of Supplementary Table 1),run:Lestaurtinib_02584_R3,Plate:MR017): 76.3 nM; potency estimated from few doses ([1]; compound concentrations:100 nM and 1000 nM (sheet 'Lestaurtinib' of Supplementary Table 1),run:Lestaurtinib_02601_R3,Plate:MR018): 59.1 nM; potency estimated from few doses ([1]; compound concentrations:100 nM and 1000 nM (sheet 'Lestaurtinib' of Supplementary Table 1),run:Lestaurtinib_02606_R2,Plate:MR019): 68.7 nM; potency estimated from few doses ([1]; compound concentrations:100 nM and 1000 nM (sheet 'Lestaurtinib' of Supplementary Table 1),run:Lestaurtinib_02606_R3,Plate:MR019): 58 nM; potency estimated from few doses ([1]; compound concentrations:100 nM and 1000 nM (sheet 'Lestaurtinib' of Supplementary Table 1),run:Lestaurtinib_02624_R1,Plate:MR020): 169 nM; potency estimated from few doses ([1]; compound concentrations:100 nM and 1000 nM (sheet 'Lestaurtinib' of Supplementary Table 1),run:Lestaurtinib_02624_R3,Plate:MR020): 47.2 nM; potency estimated from few doses ([1]; compound concentrations:100 nM and 1000 nM (sheet 'Lestaurtinib' of Supplementary Table 1),run:Lestaurtinib_02724_R1,Plate:MR021): 70.6 nM; potency estimated from few doses ([1]; compound concentrations:100 nM and 1000 nM (sheet 'Lestaurtinib' of Supplementary Table 1),run:Lestaurtinib_02724_R2,Plate:MR021): 57.7 nM; potency estimated from few doses ([1]; compound concentrations:100 nM and 1000 nM (sheet 'Lestaurtinib' of Supplementary Table 1),run:Lestaurtinib_02724_R3,Plate:MR021): 86.8 nM; potency estimated from few doses ([1]; compound concentrations:100 nM and 1000 nM (sheet 'Lestaurtinib' of Supplementary Table 1),run:Lestaurtinib_02741_R1,Plate:MR023): 235 nM; potency estimated from few doses ([1]; compound concentrations:100 nM and 1000 nM (sheet 'Lestaurtinib' of Supplementary Table 1),run:Lestaurtinib_02741_R2,Plate:MR023): 213 nM; potency estimated from few doses ([1]; compound concentrations:100 nM and 1000 nM (sheet 'Lestaurtinib' of Supplementary Table 1),run:Lestaurtinib_02741_R3,Plate:MR023): 215 nM; potency estimated from few doses ([1]; compound concentrations:100 nM and 1000 nM (sheet 'Lestaurtinib' of Supplementary Table 1),run:Lestaurtinib_02748_R2,Plate:MR024): 80.7 nM; potency estimated from few doses ([1]; compound concentrations:100 nM and 1000 nM (sheet 'Lestaurtinib' of Supplementary Table 1),run:Lestaurtinib_02752_R1,Plate:MR025): 93.7 nM; potency estimated from few doses ([1]; compound concentrations:100 nM and 1000 nM (sheet 'Lestaurtinib' of Supplementary Table 1),run:Lestaurtinib_02752_R2,Plate:MR025): 68.6 nM; potency estimated from few doses ([1]; compound concentrations:100 nM and 1000 nM (sheet 'Lestaurtinib' of Supplementary Table 1),run:Lestaurtinib_02765_R1,Plate:MR026): 165 nM; potency estimated from few doses ([1]; compound concentrations:100 nM and 1000 nM (sheet 'Lestaurtinib' of Supplementary Table 1),run:Lestaurtinib_02766_R1,Plate:MR027): 56.5 nM; potency estimated from few doses ([1]; compound concentrations:100 nM and 1000 nM (sheet 'Lestaurtinib' of Supplementary Table 1),run:Lestaurtinib_02768_R1,Plate:MR028): 51.6 nM; potency estimated from few doses ([1]; compound concentrations:100 nM and 1000 nM (sheet 'Lestaurtinib' of Supplementary Table 1),run:Lestaurtinib_02768_R2,Plate:MR028): 61.6 nM; potency estimated from few doses ([1]; compound concentrations:100 nM and 1000 nM (sheet 'Lestaurtinib' of Supplementary Table 1),run:Lestaurtinib_02768_R3,Plate:MR028): 74.4 nM; potency estimated from few doses ([1]; compound concentrations:100 nM and 1000 nM (sheet 'Lestaurtinib' of Supplementary Table 1),run:Lestaurtinib_02795_R1,Plate:MR022): 55.3 nM; potency estimated from few doses ([1]; compound concentrations:100 nM and 1000 nM (sheet 'Lestaurtinib' of Supplementary Table 1),run:Lestaurtinib_02795_R2,Plate:MR022): 63.4 nM; potency estimated from few doses ([1]; compound concentrations:100 nM and 1000 nM (sheet 'Lestaurtinib' of Supplementary Table 1),run:Lestaurtinib_02802_R1,Plate:MR029): 73 nM; potency estimated from few doses ([1]; compound concentrations:100 nM and 1000 nM (sheet 'Lestaurtinib' of Supplementary Table 1),run:Lestaurtinib_02802_R2,Plate:MR029): 83.4 nM; potency estimated from few doses ([1]; compound concentrations:100 nM and 1000 nM (sheet 'Lestaurtinib' of Supplementary Table 1),run:Lestaurtinib_02802_R3,Plate:MR029): 32.3 nM; potency estimated from few doses ([1]; compound concentrations:100 nM and 1000 nM (sheet 'Lestaurtinib' of Supplementary Table 1),run:Lestaurtinib_02896_R1,Plate:MR030): 78.3 nM; potency estimated from few doses ([1]; compound concentrations:100 nM and 1000 nM (sheet 'Lestaurtinib' of Supplementary Table 1),run:Lestaurtinib_02896_R3,Plate:MR030): 80.6 nM; potency estimated from few doses ([1]; compound concentrations:100 nM and 1000 nM (sheet 'Lestaurtinib' of Supplementary Table 1),run:Lestaurtinib_03172_R1,Plate:MR031): 67.3 nM; potency estimated from few doses ([1]; compound concentrations:100 nM and 1000 nM (sheet 'Lestaurtinib' of Supplementary Table 1),run:Lestaurtinib_03172_R3,Plate:MR031): 72.8 nM; potency estimated from few doses ([1]; compound concentrations:100 nM and 1000 nM (sheet 'Lestaurtinib' of Supplementary Table 1),run:Lestaurtinib_03252_R1,Plate:MR032): 64.8 nM; potency estimated from few doses ([1]; compound concentrations:100 nM and 1000 nM (sheet 'Lestaurtinib' of Supplementary Table 1),run:Lestaurtinib_03252_R2,Plate:MR032): 23.9 nM; potency estimated from few doses ([1]; compound concentrations:100 nM and 1000 nM (sheet 'Lestaurtinib' of Supplementary Table 1),run:Lestaurtinib_03260_R2,Plate:MR033): 63.7 nM; potency estimated from few doses ([1]; compound concentrations:100 nM and 1000 nM (sheet 'Lestaurtinib' of Supplementary Table 1),run:Lestaurtinib_03260_R3,Plate:MR033): 78.5 nM; potency estimated from few doses ([2]; compound concentrations:100 nM and 1000 nM (sheet 'Lestaurtinib' of Supplementary Table 1),run:Lestaurtinib_02339_R1,Plate:MR001): 963 nM; potency estimated from few doses ([2]; compound concentrations:100 nM and 1000 nM (sheet 'Lestaurtinib' of Supplementary Table 1),run:Lestaurtinib_02339_R3,Plate:MR001): 953 nM; potency estimated from few doses ([2]; compound concentrations:100 nM and 1000 nM (sheet 'Lestaurtinib' of Supplementary Table 1),run:Lestaurtinib_02364_R1,Plate:MR002): 713 nM; potency estimated from few doses ([2]; compound concentrations:100 nM and 1000 nM (sheet 'Lestaurtinib' of Supplementary Table 1),run:Lestaurtinib_02364_R2,Plate:MR002): 541 nM; potency estimated from few doses ([2]; compound concentrations:100 nM and 1000 nM (sheet 'Lestaurtinib' of Supplementary Table 1),run:Lestaurtinib_02364_R3,Plate:MR002): 553 nM; potency estimated from few doses ([2]; compound concentrations:100 nM and 1000 nM (sheet 'Lestaurtinib' of Supplementary Table 1),run:Lestaurtinib_02367_R1,Plate:MR003): 1320 nM; potency estimated from few doses ([2]; compound concentrations:100 nM and 1000 nM (sheet 'Lestaurtinib' of Supplementary Table 1),run:Lestaurtinib_02367_R3,Plate:MR003): 892 nM; potency estimated from few doses ([2]; compound concentrations:100 nM and 1000 nM (sheet 'Lestaurtinib' of Supplementary Table 1),run:Lestaurtinib_02381_R1,Plate:MR004): 1400 nM; potency estimated from few doses ([2]; compound concentrations:100 nM and 1000 nM (sheet 'Lestaurtinib' of Supplementary Table 1),run:Lestaurtinib_02381_R2,Plate:MR004): 954 nM; potency estimated from few doses ([2]; compound concentrations:100 nM and 1000 nM (sheet 'Lestaurtinib' of Supplementary Table 1),run:Lestaurtinib_02381_R3,Plate:MR004): 761 nM; potency estimated from few doses ([2]; compound concentrations:100 nM and 1000 nM (sheet 'Lestaurtinib' of Supplementary Table 1),run:Lestaurtinib_02407_R1,Plate:MR005): 755 nM; potency estimated from few doses ([2]; compound concentrations:100 nM and 1000 nM (sheet 'Lestaurtinib' of Supplementary Table 1),run:Lestaurtinib_02407_R3,Plate:MR005): 722 nM; potency estimated from few doses [2, 3]: 74.8 nM; potency estimated from few doses [2, 4]: 616 nM; potency estimated from few doses [2, 5]: 56.5 nM; potency estimated from few doses ([2]; compound concentrations:100 nM and 1000 nM (sheet 'Lestaurtinib' of Supplementary Table 1),run:Lestaurtinib_02438_R1,Plate:MR008): 857 nM; potency estimated from few doses [2, 6]: 792 nM; potency estimated from few doses ([2]; compound concentrations:100 nM and 1000 nM (sheet 'Lestaurtinib' of Supplementary Table 1),run:Lestaurtinib_02473_R1,Plate:MR010): 730 nM; potency estimated from few doses ([2]; compound concentrations:100 nM and 1000 nM (sheet 'Lestaurtinib' of Supplementary Table 1),run:Lestaurtinib_02473_R2,Plate:MR010): 941 nM; potency estimated from few doses [2, 7]: 799 nM; potency estimated from few doses ([2]; compound concentrations:100 nM and 1000 nM (sheet 'Lestaurtinib' of Supplementary Table 1),run:Lestaurtinib_02482_R1,Plate:MR011): 788 nM; potency estimated from few doses [2, 8]: 508 nM; potency estimated from few doses ([2]; compound concentrations:100 nM and 1000 nM (sheet 'Lestaurtinib' of Supplementary Table 1),run:Lestaurtinib_02482_R3,Plate:MR011): 568 nM; potency estimated from few doses [2, 9]: 422 nM; potency estimated from few doses [2, 10]: 679 nM; potency estimated from few doses [2, 11]: 702 nM

— publication PMC11062922 (Nature Chemical Biology, 2023)
